The panel holds about 83,000 compounds, 20% with a hit somewhere; the sample as a whole holds those more often.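 The test compound was applied at a single concentration to cells in 96-well plates for 48 hours, and percent growth was recorded.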 Activity calls are given as the source filed them. How the source made its calls: active means growth percent below 10; inactive means the rest.
Legend:
Assay in all cases: NCI-60 one-dose screen, 48 h (100 = growth as untreated, 0 = no growth, -100 = all killed)
Details in all cases: 10 µM unless noted
[1] = test system: NCI-H23 lung
[2] = test system: NCI-H226 lung
[3] = test system: NCI-H322M lung
[4] = test system: HOP-62 NSCLC
[5] = test system: NCI-H460 lung
[6] = test system: HOP-92 NSCLC
[7] = test system: NCI-H522 lung
[8] = test system: A549/ATCC NSCLC
[9] = test system: 786-0 renal
[10] = test system: COLO 205 colon
[11] = test system: DU-145 prostate
[12] = test system: K-562 leukemia
[13] = test system: MALME-3M melanoma
[14] = test system: MDA-MB-231 breast
[15] = test system: RXF 393 renal
[16] = test system: SF-268 CNS
[17] = test system: SF-295 CNS
[18] = test system: SF-539 CNS
[19] = test system: M14 melanoma

Measured: growth

CCN(CC)CCCNc1nc(C)cc(Nc2ccc3nc(C)cc(N)c3c2)n1
inactive: [1] 93% | [2] 104% | [3] 95.5% | [4] 81% | [5] 110% | [6] 97.5% | [7] 93.3% | [8] 81% | [9] 97.8% | [10] 97.4% | [11] 116% | [12] 106% | [13] 107% | [14] 103% | [15] 117% | [16] 92.9% | [17] 95.1% | [18] 103% | [19] 96.6%

O=[N+]([O-])c1ccc(S(=O)(=O)N2CCN(c3ccnc4cc(Cl)ccc34)CC2)c([N+](=O)[O-])c1
inactive: [1] 97.2% | [2] 83.7% | [3] 107% | [4] 96.4% | [5] 99.2% | [6] 82.1% | [7] 46.1% | [8] 99.2% | [9] 80.8% | [10] 91.4% | [11] 92.3% | [12] 18% | [13] 76.2% | [14] 85.3% | [15] 74% | [16] 86% | [17] 100% | [18] 93.5% | [19] 92.2%

O=c1[nH]c(CN2CCN(c3ccccc3F)CC2)nc2sc3c(c12)CCC3
inactive: [1] 105% | [2] 102% | [3] 98.9% | [4] 92.4% | [5] 123% | [6] 89% | [7] 98.7% | [8] 110% | [9] 95.8% | [10] 91.9% | [11] 109% | [12] 109% | [13] 96.4% | [14] 96.3% | [15] 160% | [16] 121% | [17] 144% | [18] 98.6% | [19] 108%

CC1Cc2c(N(C)C)ncnc2N(C)c2ccc(O)cc21 (centres undefined)
inactive: [1] 92.8% | [2] 104% | [3] 96.5% | [4] 72.8% | [5] 97.7% | [6] 81.2% | [7] 49.1% | [8] 85.1% | [9] 81.4% | [10] 103% | [11] 101% | [12] 36.5% | [13] 89.5% | [14] 87.2% | [15] 95.2% | [16] 87.4% | [17] 91.8% | [18] 91.3% | [19] 73.7%

O=C(Cc1c(F)cccc1Cl)Nc1ccc(S(=O)(=O)Nc2ncccn2)cc1
inactive: [1] 97.6% | [2] 99.4% | [3] 116% | [4] 96.2% | [5] 114% | [6] 91.1% | [7] 104% | [8] 110% | [9] 103% | [10] 105% | [11] 104% | [12] 89.7% | [13] 124% | [14] 109% | [15] 38.1% | [16] 116% | [17] 92.5% | [18] 96.5% | [19] 110%

C#CCC1(c2ccc(F)c(F)c2)NS(=O)(=O)c2ccccc21 (centres undefined)
inactive: [1] 98.1% | [2] 103% | [3] 90.5% | [4] 86.2% | [5] 108% | [6] 106% | [7] 65.5% | [8] 76.9% | [9] 101% | [10] 110% | [11] 107% | [12] 89.4% | [13] 93.7% | [14] 109% | [15] 114% | [16] 102% | [17] 105% | [18] 104% | [19] 107%

O=C(/C=C/CN1CCCCC1)Nc1cc2c(Nc3ccc(F)c(Cl)c3F)ncnc2cc1OCCOC(F)F
active: [3] 5.03% | [6] -39.2% | [7] -32% | [12] 7.24% | [14] -4.23% | [15] -17.1%
inactive: [1] 26.3% | [2] 28.6% | [4] 20.6% | [5] 21.7% | [8] 18.2% | [9] 10.7% | [10] 24.8% | [11] 17.6% | [13] 25.8% | [16] 16.1% | [17] 28.1% | [18] 16.8% | [19] 34.2%

Cc1cc2c(C(C)C)c(O)c(O)c(C=NCCCCC(=O)O)c2c(O)c1-c1c(C)cc2c(C(C)C)c(O)c(O)c(C=NCCCCC(=O)O)c2c1O
inactive: [1] 33.8% | [2] 85.2% | [3] 46% | [4] 50% | [5] 23.8% | [6] 22.6% | [7] 23.4% | [8] 49.1% | [9] 49.1% | [10] 41.1% | [11] 63.8% | [12] 26.4% | [13] 78.8% | [14] 40% | [15] 57% | [16] 44.2% | [17] 27.3% | [18] 42.2% | [19] 66.9%

Nc1cc2c(cc1N)-c1cc(N)c(N)cc1C2
inactive: [1] 95% | [2] 98% | [3] 102% | [4] 95.5% | [5] 105% | [6] 86.7% | [7] 88.3% | [8] 97.9% | [9] 100% | [10] 116% | [11] 118% | [12] 107% | [13] 102% | [14] 83.8% | [15] 107% | [16] 91.4% | [17] 113% | [18] 103% | [19] 101%

O=C1Nc2cc(Cl)ccc2/C1=C/c1ccc(N2CCOCC2)s1
inactive: [1] 109% | [2] 92.9% | [3] 101% | [4] 99.4% | [5] 112% | [6] 89.4% | [7] 101% | [8] 103% | [9] 88.5% | [10] 95.1% | [11] 110% | [12] 98.5% | [13] 96.5% | [14] 99% | [15] 93.9% | [16] 114% | [17] 86.8% | [18] 92.3% | [19] 111%

COc1ccc(/C=C(\C#N)c2ccc([N+](=O)[O-])cc2)c2ccccc12
inactive: [1] 65.3% | [2] 16.1% | [3] 51.6% | [4] 27.1% | [5] 64.6% | [6] 50.1% | [7] 34% | [8] 48.7% | [9] 34.5% | [10] 81.4% | [11] 60.9% | [12] 44.7% | [13] 14.6% | [14] 45% | [15] 58.3% | [16] 39.8% | [17] 70.7% | [18] 49.4% | [19] 65.7%

O=C(O)C(=Cc1c2ccccc2cc2ccccc12)C(=O)O
inactive: [1] 91.3% | [2] 109% | [3] 100% | [4] 105% | [5] 112% | [6] 105% | [7] 89.7% | [8] 92.1% | [9] 106% | [10] 113% | [11] 118% | [12] 100% | [13] 97.9% | [14] 103% | [15] 115% | [16] 108% | [17] 100% | [18] 97.3% | [19] 100%

CN(C)C/C=C/C(=O)Nc1cc2c(Nc3ccc(F)c(Cl)c3F)ncnc2cc1OCCOC(F)F
inactive: [1] 26.6% | [2] 25.1% | [4] 20.6% | [5] 36.6% | [8] 21.8% | [10] 20.1% | [11] 10.4% | [13] 35.3% | [16] 14.4% | [17] 33.7% | [19] 41.5%
active: [3] 1.96% | [6] -53.7% | [7] -25.7% | [9] 0.67% | [12] 5.47% | [14] -1.17% | [15] -29.4% | [18] 9.19%

COC(=O)c1ccc(C)cc1
inactive: [1] 97.5% | [2] 106% | [3] 113% | [4] 107% | [5] 106% | [6] 100% | [7] 97.5% | [8] 103% | [9] 103% | [10] 106% | [11] 103% | [12] 102% | [13] 108% | [14] 107% | [15] 106% | [16] 97.9% | [17] 102% | [18] 103% | [19] 116%

C=C1C(=O)O[C@H]2[C@H]1CC/C(COC(=O)NCc1cc(OC)c(OC)c(OC)c1)=C\CC[C@@]1(C)O[C@@H]21
inactive: [1] 86.8% | [2] 76.2% | [3] 99.5% | [4] 80.4% | [5] 94% | [6] 72.4% | [8] 88.1% | [9] 40.3% | [10] 17.6% | [11] 43.3% | [12] 16.3% | [13] 101% | [14] 56.5% | [15] 60.4% | [16] 68.5% | [17] 99.4% | [18] 65.1% | [19] 49.9%
active: [7] -42.6%

COc1ccc(/C(=N/O)c2cc(F)c(F)c(OC)c2F)cc1O
active: [5] 9.72% | [7] -56.7% | [17] 1.83% | [18] -22.8%
inactive: [1] 39.2% | [2] 85.7% | [3] 46% | [4] 21.5% | [6] 50.8% | [8] 42% | [9] 45% | [10] 62.1% | [11] 16.9% | [12] 10.3% | [13] 60.7% | [14] 47.8% | [15] 16.7% | [16] 48.1% | [19] 15.4%

Source: PubChem BioAssay (NCI)
